The values below come from PubChem BioAssay (NCATS).

Results filed as inconclusive are left out. Entries that show only a call come without a potency. Active and inactive are the calls of the source. Unless noted, calls follow the shape of the dose curve; as a rule, active = well fitted curve in the direction sought with a large enough effect; inconclusive = small, poorly fitted or top-dose-only effect, or another doubt; inactive = no such curve, though single readings can be large; an effect the other way counts as inactive or inconclusive.

The target in assay [1] is Pyruvate kinase PKM (Homo sapiens) (UniProt P14618). Nature of the assay: qHTS Assay for Activators of Human Muscle Pyruvate Kinase (AID 954; active = well fitted curve in the direction sought with a large enough effect, not every such curve was filed as active). In outline: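 Purified human PKM2 (0.1 nM) with 0.5 mM PEP (Km) and 0.1 mM ADP in 50 mM imidazole pH 7.2, KCl, MgCl2, 1 h at room temperature; ATP formed read by coupled luciferase luminescence. Normalized to no-enzyme/110 uM thiadiazolimine inhibition; 0.3 nM enzyme column for activation.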
Background: Quantitative high-throughput screening tests each substance at several concentrations.

Assay [2] has as its target Pyruvate kinase (Leishmania mexicana) (UniProt Q27686). Nature of the assay: qHTS Validation Assay for Inhibitors of Leishmania Mexicana Pyruvate Kinase (AID 945). Also: potency is read from the fitted curve at half-maximal effect. A digest of the protocol: (§1)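 Eight-point qHTS titrations; enzyme 0.2 nM LmPYK (E451W mutant); substrates 0.5 mM PEP, 0.1 mM ADP; 7 mM MgCl2; 1 h room temperature; PKLight luminescence normalized to neutral control.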

The target is the same in assay [3]. Kind of assay: qHTS Validation Assay for Activators of Leishmania Mexicana Pyruvate Kinase (AID 959). In outline:
as §1

Assay [4] addresses Pyruvate kinase PKM (Homo sapiens) (UniProt P14618). Kind of assay: qHTS Assay for Inhibitors of Human Muscle Pyruvate Kinase (AID 958). In outline: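 ATP production by PKM2 detected via luciferase luminescence after 1 h room-temperature reaction (0.1 nM enzyme, PEP at Km 0.5 mM, ADP 0.1 mM, pH 7.2 imidazole buffer). Inhibition scaled to no-enzyme control; activation referenced to 0.3 nM enzyme wells.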

Sequence of Pyruvate kinase PKM (Homo sapiens) (P14618 whole entry, looked up): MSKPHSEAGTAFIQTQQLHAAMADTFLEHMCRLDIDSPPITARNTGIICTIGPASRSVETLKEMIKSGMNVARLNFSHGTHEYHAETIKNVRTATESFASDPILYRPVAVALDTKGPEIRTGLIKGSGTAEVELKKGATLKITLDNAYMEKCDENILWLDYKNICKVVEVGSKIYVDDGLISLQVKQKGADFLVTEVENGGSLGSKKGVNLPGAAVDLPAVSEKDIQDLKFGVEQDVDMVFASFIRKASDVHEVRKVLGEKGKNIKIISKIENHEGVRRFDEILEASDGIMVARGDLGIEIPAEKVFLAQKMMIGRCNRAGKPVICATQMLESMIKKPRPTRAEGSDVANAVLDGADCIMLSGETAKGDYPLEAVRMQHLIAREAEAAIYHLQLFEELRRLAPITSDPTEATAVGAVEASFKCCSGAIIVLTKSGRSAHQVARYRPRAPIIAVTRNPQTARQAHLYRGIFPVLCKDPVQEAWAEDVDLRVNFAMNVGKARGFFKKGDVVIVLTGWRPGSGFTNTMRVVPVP
Sequence of Pyruvate kinase (Leishmania mexicana) (Q27686 2-499 E452W): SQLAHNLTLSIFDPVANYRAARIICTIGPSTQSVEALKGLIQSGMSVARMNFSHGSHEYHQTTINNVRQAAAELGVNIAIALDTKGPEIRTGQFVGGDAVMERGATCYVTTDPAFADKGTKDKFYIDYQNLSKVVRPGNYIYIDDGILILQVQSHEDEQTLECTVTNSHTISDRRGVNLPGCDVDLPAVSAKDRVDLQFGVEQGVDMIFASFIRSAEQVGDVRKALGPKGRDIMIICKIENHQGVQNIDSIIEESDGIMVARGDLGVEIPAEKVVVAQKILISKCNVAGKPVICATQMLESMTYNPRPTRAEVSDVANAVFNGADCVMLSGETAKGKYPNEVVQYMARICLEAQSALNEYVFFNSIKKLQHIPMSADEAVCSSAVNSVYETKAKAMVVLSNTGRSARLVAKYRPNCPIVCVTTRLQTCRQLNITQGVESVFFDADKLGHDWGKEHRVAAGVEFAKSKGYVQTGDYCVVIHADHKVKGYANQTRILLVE

`N#C/C(=C\c1ccc(O)c(O)c1)C(=O)NCCCNC(=O)/C(C#N)=C/c1ccc(O)c(O)c1`: the outcome in assay [1] was inactive.

As to `[Li+]`, in assay [2], the Potency result was “inactive”. In addition, the outcome in assay [1] was inactive.

For `O=[N+]([O-])c1cccc2c(Br)[nH]nc12`, the Potency result in assay [2] was “inactive”. Further, in assay [1], the result was inactive.

On to `CCCCCCN(CCCCCC)C(=O)Cc1c(-c2ccc(F)cc2)[nH]c2ccccc12`, for which the Potency entry in assay [2] was “inactive”. Also, the compound was classed as inactive in assay [1].

Regarding `CCCCCCC/C=C\CCCCCCCCC(=O)O`, the Potency entry in assay [2] is “inactive”. Moreover, the compound was called inactive in assay [1].

With `CNC(=O)c1cc2c(cn1)[nH]c1ccccc12`, in assay [1], the compound was called inactive. Besides, the Potency result in assay [3] was “inactive”.

On to `Cc1nc(N=Nc2ccc(C(=O)O)cc2)c(COP(=O)(O)O)c(C=O)c1O`, for which, in assay [2], the Potency result is “inactive”. Further, the compound was classed as inactive in assay [1]. Besides, in assay [3], the Potency was 5.01 µM (active).

For the compound `N#CC(C#N)=C(N)/C(C#N)=C/c1ccc(O)cc1`, in assay [2], the Potency result was “inactive”. Besides, in assay [1], the outcome was inactive.

In the case of `O=[N+]([O-])c1cccc2cn[nH]c12`, in assay [2], the Potency result was “inactive”. The call in assay [1] was inactive.

Consider `COc1ccc2c(c1)c(CC(=O)O)c(C)n2C(=O)c1ccccc1`, for which, in assay [2], the Potency result was “inactive”. In addition, in assay [1], the compound was called inactive.

Consider `NCCCNCCCCNCCCN`, for which the Potency entry in assay [2] is “inactive”. The call in assay [1] was inactive.

For `NC(N)=NC(N)=Nc1cccc(Cl)c1`, the Potency entry in assay [2] is “inactive”. Also, the outcome in assay [1] was inactive.

On to `CCN(CC)CCCCCCCCOC(=O)c1cc(OC)c(OC)c(OC)c1`, for which the Potency result in assay [2] was “inactive”. The result in assay [1] was inactive.

Turning to `N=C(N)c1ccc(OCCCCCOc2ccc(C(=N)N)cc2)cc1` (tested in a mixture with another compound), the compound was called inactive in assay [1].

In the case of `N[C@H](C(=O)O)[C@H](O)C(=O)O`, the Potency result in assay [2] was “inactive”. For the same compound, the call in assay [1] was inactive.

With `CNc1cc(NS(=O)(=O)c2ccc(N)cc2)nc(NC)n1`, the Potency result in assay [2] was “inactive”. The compound was classed as inactive in assay [1].

For the compound `Nc1ccc(-c2ccc3ccccc3n2)cc1`, the Potency in assay [2] and in assay [4] was 12.6 µM (active) throughout. Besides, the outcome in assay [1] was inactive. The Potency entry in assay [3] is “inactive”.

With `NC(=O)CNCCC(c1ccccc1)c1ccccc1`, in assay [2], the Potency entry was “inactive”. Further, the compound was classed as inactive in assay [1].

In the case of `Cn1c(=O)[nH]c2ncn(C)c2c1=O`, the Potency result in assay [2] is “inactive”. For the same compound, in assay [1], the outcome was inactive.

For `CC(=O)NNC(=O)N1Cc2ccccc2Oc2ccc(Cl)cc21`, the Potency result in assay [2] is “inactive”. The compound was called inactive in assay [1].

With `O=c1onc2n1-c1cc(Br)ccc1OC2`, the Potency result in assay [2] was “inactive”. Also, in assay [1], the result was inactive.

For `O=C(O)c1cccnc1C(=O)O`, in assay [2], the Potency result was “inactive”. In addition, in assay [1], the outcome was inactive.

As to `Nn1nnc2ccccc21`, the Potency result in assay [2] was “inactive”. Also, the compound was classed as inactive in assay [1].

In the case of `O=C1Cc2c([nH]c3ccc(Br)cc23)-c2ccccc2N1`, in assay [1], the call was inactive. For the same compound, in assay [3], the Potency result was “inactive”.

For the compound `O=C(O)Cc1c[nH]c2ccc(O)cc12`, the Potency result in assay [2] is “inactive”. For the same compound, the compound was called inactive in assay [1].

Regarding `CCC(=O)N1CCN(C(=O)c2ccccc2)CC1`, the Potency entry in assay [2] is “inactive”. Moreover, the call in assay [1] was inactive.

`NCCCCN`: the Potency result in assay [2] is “inactive”. In addition, in assay [1], the compound was called inactive.

Take `CCSC(=N)N`: in assay [2], the Potency entry is “inactive”. The call in assay [1] was inactive.

Consider `O=C(O)C1=CC(=C(c2ccc(O)c(C(=O)O)c2)c2ccc(O)c(C(=O)O)c2)C=CC1=O`, for which the Potency result in assay [2] and in assay [4] was “inactive” in each case.

Regarding `COc1cc(/C=C(\C#N)C(=O)c2ccc(O)c(O)c2)cc(I)c1O`, the Potency result in assay [2] is “inactive”. For the same compound, the result in assay [1] was inactive. For the same compound, the Potency in assay [3] was 15.8 µM (active).

Take `N#Cc1cc2nc(O)c(O)nc2cc1[N+](=O)[O-]`: the Potency entry in assay [2] is “inactive”. Further, the compound was called inactive in assay [1]. Moreover, the Potency in assay [3] was 25.1 µM (active).

As for `Cc1nc(N=Nc2cc(S(=O)(=O)O)c3cc([N+](=O)[O-])cc(S(=O)(=O)O)c3c2)c(COP(=O)(O)O)c(C=O)c1O`, the Potency result in assay [2] is “inactive”. Besides, in assay [1], the call was inactive.

For `N=C(N)SCCN`, the Potency result in assay [2] was “inactive”. In assay [1], the result was inactive.

As for `Nc1ccc(-c2nc3ccc(-c4nc5ccc(N)cc5[nH]4)cc3[nH]2)cc1`, the outcome in assay [1] was inactive. Besides, the Potency result in assay [3] was “inactive”.

Regarding `NS(=O)(=O)c1cccc2c1c([N+](=O)[O-])cc1nc(O)c(O)nc12`, the Potency entry in assay [2] and in assay [4] was “inactive” in each case.

With `COc1ccc(CCN(C)CCc2ccc(OC)c(OC)c2)cc1OC`, in assay [2], the Potency result is “inactive”. The compound was classed as inactive in assay [1].

For `Cc1nc(N=Nc2ccc(S(=O)(=O)O)cc2S(=O)(=O)O)c(COP(=O)(O)O)c(C=O)c1O`, the Potency result in assay [2] was “inactive”. For the same compound, in assay [1], the result was inactive. Further, the Potency in assay [3] is 3.98 µM (active).
